D1 antag = antagonists of human D1 dopamine receptor; AID 504652; 3.2% of 360,000 active; HEK293 TREx D1 cells, calcium flux, dopamine EC80; hits give low values; activity change, negative = inhibition, % at 10 µM; P21728; in the data active means activity change below about -30%
Target sequence (P21728 whole entry, looked up): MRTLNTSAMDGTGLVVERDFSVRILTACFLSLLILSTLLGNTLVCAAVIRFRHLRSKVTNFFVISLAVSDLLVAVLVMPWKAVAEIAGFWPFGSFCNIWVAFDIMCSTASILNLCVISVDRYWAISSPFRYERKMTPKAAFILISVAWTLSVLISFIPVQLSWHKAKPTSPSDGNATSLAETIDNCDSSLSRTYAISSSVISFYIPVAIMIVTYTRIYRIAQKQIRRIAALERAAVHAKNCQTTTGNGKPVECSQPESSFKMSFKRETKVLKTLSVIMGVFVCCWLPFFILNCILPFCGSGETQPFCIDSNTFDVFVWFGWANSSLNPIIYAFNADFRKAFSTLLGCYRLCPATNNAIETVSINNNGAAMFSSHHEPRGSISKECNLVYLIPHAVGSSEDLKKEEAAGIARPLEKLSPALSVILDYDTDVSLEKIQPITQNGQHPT
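Antagonism measured as reduced calcium response to an EC80 dopamine addition following 180 s compound pre-read; cells were inducible HEK293 Trex D1 plated overnight at 30 C, read kinetically at 1 cycle/sec.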
D1 ag = activates the human D1 dopamine receptor; P21728; HEK293 T-REx D1 cells, calcium flux, agonist mode; activation, % at 2 µM; 1% of 360,000 active
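Inducible HEK293 T-REx D1 cells, force-coupled to calcium signalling, were plated at 4000 cells/well with tetracycline and held overnight at 30 C. After no-wash calcium dye loading, compound-evoked calcium rise over 180 s flagged agonists.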
TRHR enhancer = TRH receptor (human) allosteric enhancement; P34981; TRHR cells, fluo-8 calcium fluorescence, EC20 TRH enhancement; enhancement, % at 2 µM; 0.66% of 360,000 active; AID 493056; in the data active means enhancement above about 30%
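Enhancer read-out: after compound pinning and an initial kinetic agonist-mode read, an EC20 of TRH (10 nM final) was injected and fluo-8 calcium signal (Ex 480/Em 530) followed at 1 s/cycle for 100 cycles in TRHR-expressing cells.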
TRHR ag = activates the human TRH receptor | P34981 | TRHR cells, calcium flux fluo-8, FDSS agonist mode | activation, % at 2 µM | 0.18% of 360,000 active
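TRHR-expressing cells loaded with fluo-8 calcium dye; 23 nL library compound pin-transferred, kinetic FDSS fluorescence (Ex 480/Em 530) recorded about 180 s for agonist-induced calcium release, before a 10 nM TRH EC20 addition for potentiator mode.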
D1 PAM = human D1 dopamine receptor positive modulation. P21728. HEK293 TREx D1 cells, calcium flux, dopamine EC20 potentiation. potentiation, % at 10 µM. 0.036% of 360,000 active. AID 504651; in the data active means potentiation above about 30%
Glioma ERSR ind = induces the endoplasmic reticulum stress response in human glioma cells | Potency, µM, hits mostly activators | AID 602332 | U87-MG GRP78 promoter luciferase reporter, 16 h | 0.02% of 420,000 active; active means well fitted activation curve with a large enough effect; further: series mostly up to about 76 µM; nearly all actives have a fitted effect of over 35% in size
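Stably transfected U87-MG human glioma cells carrying a GRP78-based luminescent sensor were seeded at 1000 cells/well, pin-dosed with compounds and incubated 16 h. Luciferase reagent was then added, and end-point luminescence was read after 10 min at room temperature.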
Numbers stand for hits. Most compounds without a hit are left out; they make up all but 4% or so of the library. Unless noted, no stated cut-off is given here; in the data, active means activation above about 30%; inactive means the rest.

CCCC(=O)O[C@]1(C(=O)COC(=O)CC)[C@@H](C)C[C@H]2[C@@H]3CCC4=CC(=O)C=C[C@@]4(C)[C@@]3(F)[C@H](O)C[C@@]21C was read as Glioma ERSR ind inactive.
CN1CCN(Cc2ccc(Sc3ccc(Cl)cc3)c([N+](=O)[O-])c2)CC1 was read as D1 antag inactive, D1 ag 79, TRHR enhancer inactive, TRHR ag inactive, D1 PAM inactive and Glioma ERSR ind inactive.
Screening O=C1Nc2ccccc2C1(c1ccccc1)c1ccccc1 returned D1 antag inactive, D1 ag 33.0, TRHR enhancer inactive, TRHR ag inactive, D1 PAM inactive and Glioma ERSR ind inactive.
For CC(Sc1nnc(-c2cccnc2)n1-c1ccccc1F)C(=O)N1CCCc2ccccc21 (stereo not given) the results were D1 antag inactive, D1 ag inactive, TRHR enhancer 37.0, TRHR ag inactive and D1 PAM inactive.
Screening CCN(C(=O)Cn1nc(Cc2ccncc2)c2ccccc2c1=O)c1cccc(Cl)c1 returned D1 antag -83.4, D1 ag inactive, TRHR enhancer inactive, TRHR ag inactive, D1 PAM inactive and Glioma ERSR ind inactive.
Screening CCCCC(CC(O)COCCC)c1n[nH]c(=S)n1-c1ccccc1 (stereo not given) returned D1 antag -44.7, D1 ag inactive, TRHR enhancer inactive, TRHR ag inactive, D1 PAM inactive and Glioma ERSR ind inactive.
Screening Cc1cccc(-n2c(CNC(=O)Cc3ccccc3)n[nH]c2=S)c1 returned D1 antag inactive, D1 ag inactive, TRHR enhancer inactive, TRHR ag inactive, D1 PAM inactive and Glioma ERSR ind inactive.
`Cc1ccccc1-c1nc(Nc2ccncc2)c2ccccc2n1` gave Glioma ERSR ind inactive.
For S=C(Nc1ccc(Oc2ccccc2)cc1)NC1CCCCCC1 the results were D1 antag inactive, D1 ag inactive, TRHR enhancer inactive, TRHR ag inactive, D1 PAM inactive and Glioma ERSR ind inactive.
`CCn1c(Oc2cccc(Br)c2)nc2c1c(=O)n(C)c(=O)n2C` gave D1 antag inactive, D1 ag inactive, TRHR enhancer inactive, TRHR ag inactive, D1 PAM inactive and Glioma ERSR ind inactive.
For c1cncc(OC2CCN(Cc3ccc4c(c3)CN(Cc3nc5ccccc5s3)CCO4)CC2)c1 the results were Glioma ERSR ind inactive.
`CC(=O)n1cc(C2CC(=O)OC3=C2CC(=O)C(C)(C)C3)c2ccccc21` (stereo not given) gave Glioma ERSR ind inactive.
Screening O=C(COc1ccccc1)Nc1cccc(-c2ccc(N3CCOCC3)nn2)c1 returned D1 antag -73, D1 ag inactive, TRHR enhancer inactive, TRHR ag inactive, D1 PAM inactive and Glioma ERSR ind inactive.
`Cc1nn(C)c(C(=O)NNC(=O)Nc2cccc(C(F)(F)F)c2)c1Cl` gave D1 antag -30.4, D1 ag inactive, TRHR enhancer inactive, TRHR ag inactive, D1 PAM inactive and Glioma ERSR ind inactive.
COc1ccc(C(CCNC(C)c2ccccc2)c2ccc(F)cc2)cc1 (stereo not given) was read as D1 antag inactive, D1 ag 55.5, TRHR enhancer inactive, TRHR ag inactive, D1 PAM inactive and Glioma ERSR ind inactive.
Screening COc1ccc(-c2cc(C)no2)cc1S(=O)(=O)NCCCN1CCN(c2ccccc2)CC1 returned D1 antag -33.1, D1 ag inactive, TRHR enhancer inactive, TRHR ag inactive, D1 PAM inactive and Glioma ERSR ind inactive.
CCOc1ccc(Nc2cc(C)nc3nc(Cc4ccc(Cl)cc4)nn23)cc1 was read as D1 antag inactive, D1 ag inactive, TRHR enhancer inactive, TRHR ag inactive, D1 PAM inactive and Glioma ERSR ind inactive.
`CC(=O)Nc1ccc(Nc2cc(C(C)C)nc3c(-c4ccccc4)c(C)nn23)cc1` gave D1 antag inactive, D1 ag inactive, TRHR enhancer inactive, TRHR ag inactive, D1 PAM inactive and Glioma ERSR ind inactive.
`O=C(CNc1n[nH]c(=O)[nH]c1=O)N/N=C/C1CC=CCC1` (stereo not given) gave D1 antag inactive, D1 ag inactive, TRHR enhancer inactive, TRHR ag inactive, D1 PAM inactive and Glioma ERSR ind inactive.
